Screens (PubChem)
An excerpt weighted towards active compounds, which were near 11% of everything screened.
HPGD block: blocks human HPGD enzyme activity. AID 894. Potency, µM, usual class: inhibitors. P15428. 4.3% of 150,000 active. purified HPGD, NADH fluorescence kinetic, PGE2 substrate
Target sequence (P15428 whole entry, looked up): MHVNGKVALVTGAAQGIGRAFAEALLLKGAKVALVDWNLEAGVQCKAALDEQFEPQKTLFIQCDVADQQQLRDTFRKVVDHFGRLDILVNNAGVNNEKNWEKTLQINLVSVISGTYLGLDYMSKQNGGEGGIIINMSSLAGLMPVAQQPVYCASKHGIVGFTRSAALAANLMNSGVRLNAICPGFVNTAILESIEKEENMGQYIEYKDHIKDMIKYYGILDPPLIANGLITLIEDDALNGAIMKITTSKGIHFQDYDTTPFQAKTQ
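NADH formation kinetics: reaction with 30 uM PGE2 and 1 mM NAD+ (final), 20 nM enzyme, Tris-HCl pH 8 with Tween 20, after 15 min compound preincubation at room temperature. Fluorescence change, last versus first of five reads.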
ALDH1A1 block: ALDH1A1 (human) enzyme inhibition; P00352; Purified ALDH1A1, NADH fluorescence, propionaldehyde substrate; Potency, µM (top dose mostly 75.3 µM), usual class: inhibitors; 7.3% of 220,000 active
Target sequence (P00352 whole entry, looked up): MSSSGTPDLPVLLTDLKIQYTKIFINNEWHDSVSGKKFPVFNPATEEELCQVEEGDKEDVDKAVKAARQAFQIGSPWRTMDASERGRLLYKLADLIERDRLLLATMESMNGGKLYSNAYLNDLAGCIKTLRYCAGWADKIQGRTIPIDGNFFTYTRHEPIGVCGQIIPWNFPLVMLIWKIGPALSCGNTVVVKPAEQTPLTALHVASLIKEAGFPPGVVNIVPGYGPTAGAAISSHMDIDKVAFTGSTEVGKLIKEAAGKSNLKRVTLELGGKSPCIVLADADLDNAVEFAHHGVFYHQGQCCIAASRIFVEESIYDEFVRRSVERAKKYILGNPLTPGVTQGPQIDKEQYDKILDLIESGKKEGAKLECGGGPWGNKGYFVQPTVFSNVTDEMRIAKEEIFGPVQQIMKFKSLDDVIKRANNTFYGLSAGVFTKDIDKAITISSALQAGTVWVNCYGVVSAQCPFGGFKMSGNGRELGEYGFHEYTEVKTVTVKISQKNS
IMPase inh: IMPase inhibition in cells | P97697 | 120,000 tested, under 10 active | inhibition (IP1 accumulation), % at 46.1 µM | CHO-M1 cells, IP1 accumulation, HTRF TR-FRET ratio | AID 901; active means well fitted curve in the direction sought with a large enough effect in the signal ratio, not every such curve was filed as active; inconclusive means small, poorly fitted or top-dose-only effect, or a change in a side signal; inactive means no such curve, though single readings can be large or run the other way; the % refers to the signal ratio;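 further: cells stimulated with carbachol in lithium chloride buffer; higher means more IMPase inhibition seen as more IP1 and lower FRET ratio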
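The IP-One HTRF competitive assay in carbachol-stimulated CHO-M1 cells quantifies cellular IP1. Compounds spanned up to 46 uM final, and activity is expressed as AC50 from concentration-response fits of the ratio and donor data.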
IMPase Li cell: membrane-permeable IMPase blocker, potentiated with lithium; CHO-M1 cells, IP1 TR-FRET (IP-One), carbachol + lithium; Potency, µM (doses to about 59.4 µM), actives largely listed as inhibitors; 0.35% of 210,000 active; AID 1457; active means well fitted curve in the direction sought with a large enough effect; inconclusive means small, poorly fitted or top-dose-only effect, or another doubt; inactive means no such curve, though single readings can be large; an effect the other way counts as inactive or inconclusive;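 further: IP1 builds up when IMPase is blocked and the TR-FRET signal falls; nearly all actives have a fitted effect of over 50% in size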
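Concentration–response in CHO-M1 cells, lithium-potentiated; 30 min at 37C. IP1 detected by competitive TR-FRET after 10 min lysis at RT. Hill-fitted AC50.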
12-hLO inh: blocks human 12-lipoxygenase activity. Potency, µM (series often up to 57.1 µM), hits mostly inhibitors. AID 1452. 0.12% of 150,000 active. purified 12-hLO, xylenol orange hydroperoxide absorbance; active means well fitted curve in the direction sought with a large enough effect; inconclusive means small, poorly fitted or top-dose-only effect, or another doubt; inactive means no such curve, though single readings can be large; an effect the other way counts as inactive or inconclusive; further: nearly all actives have a fitted effect of over 55% in size
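Purified human 12hLO (150 nM), preincubated 15 min with compound, then 40 uM arachidonic acid for 30 min, room temperature, Hepes pH 7.0 with 0.01% Triton X-100. Hydroperoxide detected by ferrous iron/xylenol orange; 573/405 nm absorbance ratio gives reaction progress.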
PNC assembly inh: blocks assembly of the perinucleolar compartment. PC3M PTB-GFP, PNC prevalence imaging, 16 h; active compounds read low. activity change (PNC), negative = inhibition, % at 10 µM. 3.1% of 140,000 active;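 active means readout at or below -70, meaning at least 70% loss of cells showing the perinucleolar compartment, a nuclear body marking cancer cells; inconclusive means readout between -30 and a set limit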
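PC3M cells stably expressing PTB-GFP, 750–1000 cells/well, treated 16 h at 37 °C with compound (23 nl of library stock), in duplicate. After paraformaldehyde fixation and Hoechst stain, imaged at 20x; PNC prevalence scored by image analysis.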
Hits are given with their value; – = inactive; ? = inconclusive; · = no result shown; [ ] = another dose, or the depositor's remark. Unless noted, the call rests on the fitted dose curve; in most records, active means well fitted inhibition curve with a large enough effect (not every such curve was filed as active); inconclusive means small, poorly fitted or top-dose-only effect, or another doubt; inactive means no such curve, though single readings can be large or run the other way.

SMILES	HPGD block	ALDH1A1 block	IMPase inh	IMPase Li cell	12-hLO inh	PNC assembly inh
Cc1ccc(N2C(=O)c3cccc4cccc(c34)C2=O)cc1	·	–	·	–	·	·
Clc1ccc(Cn2cc(/C=N/n3cnnc3)c3ccccc32)c(Cl)c1	–	–	–	–	–	–
CN1CC[C@@]2(CCN3CCc4c(oc5ccccc45)[C@@H]3C2)N(C)C1=O	·	·	–	·	–	·
COc1cc(/C=N/NS(=O)(=O)c2ccccc2)ccc1OS(=O)(=O)c1ccc(C)cc1	–	7.94µM	·	–	–	?
CCOc1ccccc1-n1nnnc1SCC(=O)NC(=O)Nc1ccc2c(c1)OCCO2	–	12.6µM	–	–	–	–
O=C1C2C(C(=O)N1/N=C/c1ccc(N3CCCCC3)o1)C1C=CC2C12CC2 (stereo not drawn)	–	8.9µM	–	–	–	–
Cc1cc(F)ccc1NC(=O)CCSc1nc(-c2ccco2)cc(C(F)(F)F)n1	·	·	–	·	·	·
CCN(CC)c1ccc(CN2CCC(C(=O)NCc3ccc(C)cc3)CC2)cc1	·	14µM	·	–	·	·
CO[C@H]1COC(=O)C/C=C\[C@H](C)[C@@H](OC)COC(=O)[C@H](C)COC(=O)C/C=C\[C@@H]1C	·	–[13.5 µM]	·	·	·	·
CN(Cc1ccco1)c1ncncc1-c1cccc(NS(C)(=O)=O)c1	·	?	·	–	·	·
CC1=C(C#N)C2(O)C(=O)c3ccccc3C2(O)N1 (stereo not drawn)	·	?	·	–	·	·
Cc1noc(C)c1C(=O)N1CCC2(CCN(C(=O)NC(C)C)CC2)CC1	–	–	·	–	–	·
COc1ccc(N=C2C(=O)N3c4c(cccc42)C(C)=CC3(C)C)cc1	–	2µM	–	–	–	–
O=C(c1ccccc1)c1coc2ccc(O)c(Cl)c12	14µM	?	–	–	–	–
COc1cc(OC)c([C@@H]2O[C@H](CO)[C@@H](O)[C@H](O)[C@H]2O)c(OC)c1	–	–	·	–	·	·
CN(C)C(CNC(=O)/C=C/c1cccc(Cl)c1)c1ccccc1 (stereo not drawn)	·	–	·	–	·	·
CCOC(=O)N1CCC(N2C(=O)c3ccccc3C2Nc2ccccc2C)CC1 (stereo not drawn)	–	?	–	–	–	?
C=CCn1c(/N=C/c2ccc(N(C)C)cc2)nc2ccccc21	·	–	–	·	–	?
Cc1ccc(CNC(=O)C2CCN(S(=O)(=O)N3CCCCC3)CC2)cc1	·	?	·	–	·	·
CCN1C(=O)[C@H]2[C@H]3[C@H](O)[C@H](O)C/C(=N/NC(=O)OCc4ccccc4)[C@H]3CC[C@@H]2C1=O	·	–[13.5 µM]	·	·	·	·
COc1cccc(CN2CCN(Cc3cc(OC)c(OC)cc3[N+](=O)[O-])CC2)c1	–	25.1µM	–	–	–	–
COc1ccc(NC(=O)c2cc(-c3ccccc3)oc2C)cc1	22µM	?	·	–	–	?
COC(=O)C1CCN(Cc2ccc(C)cc2)CC1	–	–	–	–	–	–
O=C1c2ccccc2C(=O)N1CC#CCN1CCN(C(c2ccccc2)c2ccccc2)CC1	–	16µM	–	–	–	?
CCC(=O)Nc1cccc2c1C(=O)N(C)C2=O	?	–	–	–	–	-111
SMILES	HPGD block	ALDH1A1 block	IMPase inh	IMPase Li cell	12-hLO inh	PNC assembly inh
CC(C)N(c1ccccc1)c1ccc(NC(=O)CCl)cc1	·	0.398µM	·	–	·	·
CCCCN1C(=O)C(O)(CC(=O)c2ccc(C(C)(C)C)cc2)c2ccccc21 (stereo not drawn)	·	·	–	·	·	·
CCn1cc(C(=O)NCc2ccco2)c(=O)c2cc(S(=O)(=O)N3CCCCCC3)ccc21	–	8.9µM	–	–	–	?
CC1CCCC(NC(=O)COC(=O)Cc2ccsc2)C1C (stereo not drawn)	–	–	–	–	–	–
COc1ccc(NC(=S)NNS(=O)(=O)c2ccc3ccccc3c2)c(OC)c1	·	22µM	·	–	·	·
CCCCCC(O)/C=C/C=O (stereo not drawn)	–	–	·	–	–	·
C[C@H](NC(=O)CNC(=O)[C@@H](NC(=O)[C@H](Cc1ccccc1)NC(=O)CNC(=O)CNC(=O)[C@@H](N)Cc1ccccc1)[C@@H](C)O)C(=O)N[C@@H](CCCN=C(N)N)C(=O)N[C@@H](CCCCN)C(=O)N[C@@H](CO)C(=O)N[C@@H](C)C(=O)N[C@@H](CCCN=C(N)N)C(=O)N[C@H](CN)CCCCN	·	–	·	–	·	·
COc1cccc2c(=O)c(C(=O)NCc3cccs3)c[nH]c12	?	?	–	?	–	–
Cc1cc(C(=O)CSC(=S)SC(C)(C)C)ccc1Cl	–	–[13.5 µM]	·	–	–[11.4 µM]	·
CC(Cl)C(=O)NN=C(c1ccccc1)c1ccccc1 (stereo not drawn)	·	1µM	·	–	·	·
COC(=O)c1cc(=O)n(-c2ccc(F)cc2)c(=Nc2ccc(F)cc2)s1	–	–	·	–	–	–
CC(=O)CC(C)(C)S(=O)(=O)c1ccc(Oc2ccc(S(=O)(=O)C(C)(C)CC(C)=O)cc2)cc1	–	8.91µM	?	–	–	–
COCCCNc1ncnc2c1cnn2-c1ccc(C)cc1C	7.94µM	–	–	–	–	?
O=C(NCc1ccccn1)c1ccc(NC(=O)c2ccco2)cc1	14.1µM	?	–	–	–	?
Cc1ccccc1-n1cc[nH]c1=S	·	?	·	–	·	·
NC(=S)N/N=C/c1ccc(-c2ccc(Cl)c(Cl)c2)o1	?	?	–	–	–	?
CCOC(=O)c1ccc(NC(=O)CN2CCc3ccccc3C2)cc1	–	14µM	–	–	–	–
COC(=O)CN1C(=O)C(O)(CC(=O)c2ccc(C)cc2)c2ccccc21 (stereo not drawn)	–	8.9µM	–	–	–	–
COC(=O)c1cccnc1NC(=S)NNC(=O)c1ccccc1	25µM	?	–	–	–	–
Cc1ccc(C)c(Nc2ncccc2C(=O)NCc2cccs2)c1	25.1µM	–	·	–	–	–
COc1ccc(/C=N/N=C2/NC(=O)CC(C(=O)O)S2)cc1 (stereo not drawn)	–	–	·	–	–	–
CCNC(=S)Nc1ccc(N2CCCCC2)cc1	·	25µM	·	–	·	·
COC(=O)CSC1=NS(=O)(=O)c2ccccc21	22µM	–	–	–	–	?
Clc1ccc(Cl)c(Nc2ccnc(SCc3ccccc3)n2)c1	–	–[13.5 µM]	·	–	–[11.4 µM]	·
COc1cc(C)c2c(c1C=O)Oc1c(c(C)c(O)c3c1C(O)OC3=O)OC2=O (stereo not drawn)	20µM	–	·	–	–	·
O=C(Nc1sc2c(c1-c1nc3ccccc3[nH]1)CCCC2)C1CCCC1	?	?	–	–	–	?
